Results from PubChem BioAssay AID463190 (Sanford-Burnham Center for Chemical Genomics, 2010).
About 7,300 (2.2%) of roughly 330,000 compounds were called active. This is one part of a sample in which actives are shown more often than they occur.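 Rule for the calls: active = inhibition of at least 40%; inactive = the rest.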

Experiment: growth inhibition of tim10-1 ts yeast – luminescence, uHTS, primary screen (AID 463190);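 note: mutant grown at 25 °C; 0% = DMSO wells with yeast and 100% = wells holding no yeast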
Conditions: S. cerevisiae tim10-1 ts strain growth, BacTiter-Glo, 24 h; at 20 µM; active compounds read high

Row | SMILES | inhibition
1 | COc1ccc(CNC(=O)C(C)NCc2ccccc2Cl)cc1 (stereo not given) | 21.6% (inactive)
2 | Cc1nn2c(c1-c1ccccc1)N=C(c1ccco1)CC2c1ccccc1 (stereo not given) | 45.5% (active)
3 | COc1ccc(C(=O)c2c(C)oc3cc([N+](=O)[O-])c(O)c([N+](=O)[O-])c23)cc1 | 12.5% (inactive)
4 | COc1ccccc1OCC(=O)O/N=C(\N)c1ccccn1 | 22.7% (inactive)
5 | O=C(Cc1nc2ccccc2[nH]c1=O)c1ccc(Cl)cc1 | 5.58% (inactive)
6 | CNC(=S)NNC(=O)c1oc2nc(-c3ccccc3)cc(-c3ccco3)c2c1N | 18.1% (inactive)
7 | Cc1cccc(C(=O)OC(C)C(=O)NC2CCCc3ccccc32)c1O (stereo not given) | 14.7% (inactive)
8 | COC(=O)c1cc2c(ccn2C)n1C | -6.2% (inactive)
9 | COc1cc(Cl)c(C)cc1NC(=O)CSc1nnc(-c2ccco2)n1CC(C)C | 42.7% (active)
10 | COc1ccc(CN2C(=O)C(C)S/C2=N/N=C/c2ccco2)cc1 (stereo not given) | 19.3% (inactive)
11 | COC(=O)CC(=O)N1CCN(c2ccc(Cl)c(Cl)c2)CC1 | 5.73% (inactive)
12 | O=C(Nc1ccccc1)O/N=C1\CCCCC1c1ccc([N+](=O)[O-])cc1[N+](=O)[O-] (stereo not given) | 24.7% (inactive)
13 | COc1ccc(C(=O)Nc2ccccc2C(=O)N/N=C/c2ccccc2OC)cc1 | 66.7% (active)
14 | Cc1ccc(S(=O)(=O)N(CC(O)CN2CCCCC2)c2cccc([N+](=O)[O-])c2)cc1 (stereo not given) | -38.7% (inactive)
15 | Cc1ccc(S(=O)(=O)NCC(=O)NNC(=O)c2ccc(Br)cc2)cc1C | 6.99% (inactive)
16 | COC(=O)Cc1ccc(NC(=S)NCc2ccccc2)cc1 | 21.8% (inactive)
17 | CCOC(=O)C1CCN(C(=O)C2CCCN(S(=O)(=O)c3ccc(OC)c(Cl)c3)C2)CC1 (stereo not given) | -9.18% (inactive)
18 | O=C(CCC1CCCCC1)Nc1cc(C(F)(F)F)ccc1N1CCOCC1 | 27.5% (inactive)
19 | O=C(COC(=O)c1ccncc1)c1ccccc1 | 22.8% (inactive)
20 | Cc1ccc(-c2csc(NC(=O)C3=COCCO3)n2)cc1C | 40.5% (active)

Row | SMILES | inhibition
21 | COC(=O)COc1ccc(C2NC(=O)NC(C)=C2C(=O)NCc2ccccc2)cc1OC (stereo not given) | 1.06% (inactive)
22 | CCOc1cc(C)ccc1OCc1nnc(SCC(=O)Nc2cccc(C(=O)O)c2)n1-c1ccccc1 | 4.93% (inactive)
23 | CCCNC(=O)c1ccc(N2CCC3(CC2)CC(c2ccc(Cl)cc2)=NO3)c([N+](=O)[O-])c1 | 7.65% (inactive)
24 | Nc1ccccc1Sc1ccc(C(F)(F)F)cc1[N+](=O)[O-] | 40.4% (active)
25 | CCOC(=O)c1ccc(N2C(=O)CC(N3CCC(C(=O)OCC)CC3)C2=O)cc1 (stereo not given) | 43.8% (active)
26 | CN(C)CCCO/N=C(\c1ccccc1)c1ccncc1 | -3.73% (inactive)
27 | COC(C/C=C/C(=O)[C@@H](C)OCc1ccccc1)OC | 54.5% (active)
28 | FC(F)(F)c1cccc(NC(=S)Nc2cccc(Cl)c2)c1 | 48.1% (active)
29 | Cc1ccc2c(c1)C1CN(C)CCC1N2S(=O)(=O)c1cccc(F)c1 (stereo not given) | 3.83% (inactive)
30 | CC(C)c1cc(CN2CCOCC2)cc(C(C)C)c1O | -5.76% (inactive)
31 | Cc1ccsc1-c1cc(C(=O)O)c2c(ccc3ccccc32)n1 | -20.7% (inactive)
32 | O=C(CN1CCCC1)Nc1sc2c(c1C(=O)Nc1ccccc1)CCCC2 | 2.11% (inactive)
33 | CN(C(=O)CSc1nnc(C2CC2)n1C)C1CCCc2ccccc21 (stereo not given) | -15.4% (inactive)
34 | Nc1cc(C(F)(F)F)ccc1N1CCOCC1 | 11.6% (inactive)
35 | COc1ccc(OC)c2sc(NC(=O)C3COc4ccccc4O3)nc12 (stereo not given) | 47.3% (active)
36 | O=S(=O)(Nc1ccc2[nH]ncc2c1)c1ccccc1Cl | 6% (inactive)
37 | CC(C)CCN1CCC(C)(NC(=O)c2ccccc2)C1=O (stereo not given) | 10.4% (inactive)
38 | CCN1CCN(c2ccc(NC(=O)c3cnccn3)cc2)CC1 | 4.72% (inactive)
39 | Cc1cccc(NS(=O)(=O)c2cccc(C(=O)NNC(=O)c3ccccc3O)c2)c1 | 21.6% (inactive)
40 | COC(=O)c1c(C(=O)OC)c2n(c1C)CCS2 | -20.7% (inactive)

Row | SMILES | inhibition
41 | CCN(Cc1ccccc1)C(=O)CCS(=O)(=O)c1ccc2c(c1)oc(=O)n2C | -13% (inactive)
42 | Cc1ccccc1NC(=O)NCC1CCN(Cc2cccc(Cl)c2)CC1 | 4.31% (inactive)
43 | CCCn1nc(C(=O)NNC(=O)CCOc2ccccc2OCC)c2ccccc2c1=O | 17.6% (inactive)
44 | Cc1cccc(NC(=O)C2CCCN(C(=O)Nc3ccc(F)cc3)C2)c1C (stereo not given) | -25.6% (inactive)
45 | CC(=O)Nc1ccc(S(=O)(=O)N2CCC(C(=O)NC3CC3)CC2)cc1 | 5.84% (inactive)
46 | Cc1onc(-c2ccccc2Cl)c1C(=O)OCC(=O)c1ccccc1 | 11.7% (inactive)
47 | C/C(=N\Nc1nc(Nc2ccccc2)nc(N2CCOCC2)n1)c1cccs1 | 41.3% (active)
48 | COc1ccc(NC(=O)/C(C#N)=C\c2cc(OC)c(OCc3ccc(C(=O)O)cc3)cc2Br)cc1 | 26.4% (inactive)
49 | CC(C)NC(=O)C(=O)NCCN1CCN(S(=O)(=O)c2ccc(Cl)cc2)CC1 | 2.58% (inactive)
50 | O=C(O)c1cccnc1Sc1ncnc2sc3c(c12)CCC3 | -4.59% (inactive)
51 | CCCN(CC1COc2ccccc2O1)C(=S)Nc1ccc(C)cc1 (stereo not given) | 46.4% (active)
52 | COC(=O)c1cccc(N(C(=O)c2ccco2)C(C(=O)NC2CCCC2)c2ccco2)c1 (stereo not given) | 3.43% (inactive)
53 | O=C(/C=C/c1ccc(Cl)c([N+](=O)[O-])c1)c1ccc(O)cc1 | 41.3% (active)
54 | CCN(CC)S(=O)(=O)c1cc(C(=O)Nc2cc(S(=O)(=O)N3CCOCC3)ccc2N2CCCC2)ccc1F | 3.43% (inactive)
55 | N/C(=N\OC(=O)CC1CCCCC1)c1ccccc1 | 49.3% (active)
56 | Cc1ccc(N2C(=O)C3C4C=CC(CC4)C3C2=O)cc1Br (stereo not given) | 6.71% (inactive)
57 | CCc1cccc(CC)c1NC(=S)Nc1ccc2cn[nH]c2c1 | 18.2% (inactive)
58 | COc1ccc(-c2c(C#Cc3ccccc3)c3ccccc3n2C)cc1 | 14.3% (inactive)
59 | CCc1cccc(C)c1NS(=O)(=O)c1c(C)nc2sccn2c1=O | 21.8% (inactive)
60 | CCC(C)Cn1c(O)cc2nn(-c3nc4ccccc4s3)c(=O)c-2c1C (stereo not given) | 0.194% (inactive)
